Inconclusive results are not listed. Calls of active or inactive are those of the source. Unless noted, calls come from the whole dose curve; as a rule, active = well fitted curve in the direction sought with a large enough effect in the repeat runs; inconclusive = weak or mixed curves; inactive = no such curve, though single readings can be large; an effect the other way counts as inactive or inconclusive.
Assays:
[1] = qHTS assay to identify small molecule antagonists of the estrogen receptor alpha (ER-alpha) signaling pathway using the BG1 cell line in the presence of 0.1 nM 17-beta-estradiol - cell viability counter screen (AID 1259241); note: nearly all actives have a fitted effect of over 40% in size
How it was run: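 Measures cytotoxicity alongside the ER-alpha antagonist readout: VM7Luc4E2 cells, charcoal-stripped serum, 0.1 nM 17beta-estradiol final, 22 hr compound incubation at 37C, CellTiter-Fluor fluorescence.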

[2] = qHTS assay to identify small molecule antagonists of the androgen receptor (AR) signaling pathway using the MDA cell line in the presence of 0.5 nM R1881 - cell viability counter screen (AID 1259242); note: nearly all actives have a fitted effect of over 45% in size
How it was run: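 Human breast carcinoma MDA-kb2 cells, cultured without CO2, receive compounds alongside 0.5 nM (final) R1881 agonist. After 16 hr at 37C, viability is taken as live-cell protease signal.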

[3] = target: Estrogen receptor (Homo sapiens) (UniProt P03372); assay: qHTS assay to identify small molecule antagonists of the estrogen receptor alpha (ER-alpha) signaling pathway using the BG1 cell line in the presence of 0.1 nM 17-beta-estradiol (AID 1259244); note: nearly all actives have a fitted effect of over 50% in size
How it was run: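 Seeding of stripped-serum-adapted VM7Luc4E2 cells, 24 h attachment, compound transfer, then 0.1 nM final 17beta-estradiol; after 22 h incubation, ONE-Glo reagent and luminescence reading.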

[4] = qHTS assay to identify small molecule phospholipidosis (PLD) inducers (AID 1259344; active = well fitted curve in the direction sought with a large enough effect; an effect the other way counts as inactive or inconclusive)
How it was run: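 Cells (HepG2, 900 per well) attach for 4 h, receive LipidTOX Red and compound together, incubate 24 h at 37 C, are fixed 30 min with paraformaldehyde/Hoechst, then imaged at one site per well.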

[5] = qHTS assay to identify small molecule HDAC inhibitors (AID 1259364);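 note: wild-type HCT-116 cells with endogenous class I/II HDAC activity; top concentration of the series differs between compounds; nearly all actives have a fitted effect of over 45% in size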
How it was run: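 After a 2 hr compound incubation (37C, 5% CO2), HCT-116 cells seeded at 1,500/well the day before received HDAC-Glo reagent; signal read as luminescence after 30 min at room temperature.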

[6] = qHTS assay to identify small molecule HDAC inhibitors - cell viability counter screen (AID 1259365); note: series mostly up to about 92 µM; nearly all actives have a fitted effect of over 50% in size
How it was run: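 Following a 2hr exposure of overnight-plated wild-type HCT-116 cells to DMSO-delivered compounds, CellTiter-Glo was added and luminescence recorded after 30min at room temperature.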

[7] = qHTS assay to identify small molecule agonists of the sonic hedgehog signaling (Shh) pathway - cell viability counter screen (AID 1259366); note: nearly all actives have a fitted effect of over 50% in size
How it was run: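 After a 4hr attachment at 37C, NIH/3T3 cells bearing an integrated Gli1-driven luciferase reporter were dosed with compounds. Treatment lasted 24hr, with the final hour including CellTiter-Fluor for a fluorescence viability measurement.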

[8] = qHTS assay to identify small molecule antagonists of the sonic hedgehog signaling (Shh) pathway - cell viability counter screen (AID 1259367); note: nearly all actives have a fitted effect of over 55% in size
How it was run: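 Cytotoxicity was assessed in parallel with Shh reporter activity by measuring live-cell protease fluorescence (CellTiter-Fluor) in NIH/3T3 cells stably carrying Gli1-Luc, treated with compound under conditioned medium stimulation for 23 hr plus 1 hr reagent incubation.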

[9] = qHTS assay to identify small molecule agonists of the sonic hedgehog signaling (Shh) pathway (AID 1259368; calls by dose curve;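 note: NIH/3T3-derived 3T3Gli1-Luc cells carrying a stable Gli1-driven firefly luciferase reporter; series mostly up to about 92 µM; nearly all actives have a fitted effect of over 15% in size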)
How it was run: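 Stable NIH/3T3 Gli1-Luc reporter clone; 24 hr cpd exposure after a 4 hr settling period; luminescence endpoint.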

[10] = qHTS assay to identify small molecule antagonists of the sonic hedgehog signaling (Shh) pathway (AID 1259369; calls by dose curve; note: nearly all actives have a fitted effect of over 45% in size)
How it was run: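 Gli1 transcriptional reporter (firefly Luc) in NIH/3T3 background, conditioned-medium activated. 24hr exposure, luminescence endpoint.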

[11] = target: Estrogen receptor beta (Homo sapiens) (UniProt Q92731); assay: qHTS assay to identify small molecule agonists of the estrogen receptor beta (ER-beta) signaling pathway (AID 1259377; active = well fitted activation curve with a large enough effect in the signal ratio in the repeat runs, not every such curve was filed as active; the % refers to the signal ratio)
How it was run: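 In HEK293T cells bearing a UAS-beta-lactamase reporter under ER-beta control, DMSO-delivered compounds were incubated for 16 hr at 37C. Activity was detected as fluorescence 2 hours after LiveBLAzer B/G FRET substrate addition.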

[12] = target: Estrogen receptor beta (Homo sapiens) (UniProt Q92731); assay: qHTS assay to identify small molecule antagonists of the estrogen receptor beta (ER-beta) signaling pathway (AID 1259378; active = well fitted inhibition curve with a large enough effect in the signal ratio in the repeat runs, not every such curve was filed as active; the % refers to the signal ratio)
How it was run: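 ER-beta-UAS-bla HEK293T (GripTite) cells in 2% charcoal-stripped FBS medium were preincubated 6 hr at 37C, dosed with compound, then stimulated with 1 nM E2 (final) for 16 hr; beta-lactamase reporter read by B/G FRET fluorescence after 2 hr substrate loading.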

[13] = qHTS assay to identify small molecule agonists of the androgen receptor (AR) signaling pathway in the presence of an antagonist - cell viability counter screen (AID 1259379);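 note: MDA-kb2 human breast cancer cells carrying an MMTV luciferase reporter; series mostly up to about 92 µM; nearly all actives have a fitted effect of over 25% in size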
How it was run: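 Counter screen for cell viability run in parallel with the AR agonist-mode luciferase assay. MDA-kb2 cells were co-treated with nilutamide (3.0uM final) and compounds, then incubated 16 hr at 37C, and CellTiter-Fluor fluorescence was measured.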

[14] = qHTS assay to identify small molecule agonists of the estrogen receptor beta (ER-beta) signaling pathway - cell viability counter screen (AID 1259380); note: nearly all actives have a fitted effect of over 30% in size; note: potency is the fitted concentration of half-maximal effect
How it was run: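 In this qHTS counter screen, HEK293T cells carrying an ER-beta/UAS beta-lactamase reporter, grown in 2% charcoal-stripped FBS, received compound for 16 hr; ATP-based CellTiter-Glo luminescence was then read after 30 min at room temperature.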

[15] = qHTS assay to identify small molecule antagonists of the estrogen receptor beta (ER-beta) signaling pathway - cell viability counter screen (AID 1259382); note: series mostly up to about 92 µM; nearly all actives have a fitted effect of over 55% in size
How it was run: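 HEK293T ER-beta-UAS-bla, 2% charcoal-stripped FBS; compounds + 1nM E2 16 hr 37C; CellTiter-Glo luminescence, 30 min RT.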

[16] = target: Estrogen receptor (Homo sapiens) (UniProt P03372); assay: qHTS assay to identify small molecule agonists of the estrogen receptor alpha (ER-alpha) signaling pathway in the presence of an antagonist (AID 1259383; calls by dose curve; note: top concentration of the series differs between compounds; nearly all actives have a fitted effect of over 15% in size)
How it was run: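 ER-alpha agonism measured under antagonist challenge: 10.0nM ICI-182,780 (final) plus compound, 15 concentrations, 22hr, VM7Luc4E2 ERE-luciferase cells. Read by luminescence.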

[17] = qHTS assay to identify small molecule agonists or antagonists of the thyroid stimulating hormone receptor (TSHR) signaling pathway - wild type cell line counter screen (AID 1259384; calls by dose curve)
How it was run: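 Wild-type HEK293 cells were plated 18 h at 37 C/5% CO2, pin-dosed with compound plus Ro20-1724 medium, held 30 min at room temperature, then given cAMP-d2 and anti-cAMP-cryptate; fluorescence was read after 1 h. Fifteen concentrations, triplicate.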

[18] = target: Androgen receptor (Homo sapiens) (UniProt P10275); assay: qHTS assay to identify small molecule antagonists of the androgen receptor (AR) signaling pathway using the MDA cell line in the presence of 0.5 nM R1881 (AID 1259243); note: nearly all actives have a fitted effect of over 50% in size
How it was run: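 Cells: MDA-kb2 (MMTV-luc). Stimulus: 0.5 nM R1881. Time: 16 hr, 37C, no CO2. Detection: ONE-Glo luminescence after 30 min at RT.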

[19] = target: Androgen receptor (Homo sapiens) (UniProt P10275); assay: qHTS assay to identify small molecule agonists of the androgen receptor (AR) signaling pathway in the presence of an antagonist (AID 1259381; calls by dose curve; note: nearly all actives have a fitted effect of over 15% in size)
How it was run: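 AR antagonist background: nilutamide 3.0uM final. Cell line: MDA-kb2, MMTV-driven luciferase, responsive to both AR and GR. Exposure 16hr, 37C, no CO2; ONE-Glo luminescence.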

[20] = target: Thyrotropin receptor (Homo sapiens) (UniProt P16473); assay: qHTS assay to identify small molecule antagonists of the thyroid stimulating hormone receptor (TSHR) signaling pathway (AID 1259385; calls by dose curve; note: nearly all actives have a fitted effect of over 20% in size)
How it was run: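 TSHR-HEK293 cells were plated and held 18 h at 37C/5% CO2, then given compound plus Ro20-1724 and stimulated with TSH at 1.5 ng/mL final. After 30 min at room temperature, cAMP was detected with cAMP-d2/anti-cAMP-cryptate (1 h) by fluorescence.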

Measured: Potency

Sequence of Estrogen receptor beta (Homo sapiens) (Q92731 whole entry, looked up): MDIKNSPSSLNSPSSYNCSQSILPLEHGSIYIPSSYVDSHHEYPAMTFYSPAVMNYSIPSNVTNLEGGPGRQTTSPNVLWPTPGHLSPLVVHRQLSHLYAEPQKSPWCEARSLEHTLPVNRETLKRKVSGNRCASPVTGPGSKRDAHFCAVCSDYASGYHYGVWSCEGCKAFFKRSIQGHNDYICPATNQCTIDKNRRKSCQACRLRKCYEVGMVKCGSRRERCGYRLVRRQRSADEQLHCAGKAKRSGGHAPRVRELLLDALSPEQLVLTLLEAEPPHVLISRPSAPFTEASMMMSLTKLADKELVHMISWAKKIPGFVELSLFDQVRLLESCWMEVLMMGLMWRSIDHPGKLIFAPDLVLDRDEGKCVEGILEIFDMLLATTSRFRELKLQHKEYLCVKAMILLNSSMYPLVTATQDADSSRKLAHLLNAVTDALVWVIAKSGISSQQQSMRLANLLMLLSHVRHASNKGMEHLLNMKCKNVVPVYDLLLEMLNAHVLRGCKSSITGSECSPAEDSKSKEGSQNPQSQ
Sequence of Androgen receptor (Homo sapiens) (P10275 whole entry, looked up): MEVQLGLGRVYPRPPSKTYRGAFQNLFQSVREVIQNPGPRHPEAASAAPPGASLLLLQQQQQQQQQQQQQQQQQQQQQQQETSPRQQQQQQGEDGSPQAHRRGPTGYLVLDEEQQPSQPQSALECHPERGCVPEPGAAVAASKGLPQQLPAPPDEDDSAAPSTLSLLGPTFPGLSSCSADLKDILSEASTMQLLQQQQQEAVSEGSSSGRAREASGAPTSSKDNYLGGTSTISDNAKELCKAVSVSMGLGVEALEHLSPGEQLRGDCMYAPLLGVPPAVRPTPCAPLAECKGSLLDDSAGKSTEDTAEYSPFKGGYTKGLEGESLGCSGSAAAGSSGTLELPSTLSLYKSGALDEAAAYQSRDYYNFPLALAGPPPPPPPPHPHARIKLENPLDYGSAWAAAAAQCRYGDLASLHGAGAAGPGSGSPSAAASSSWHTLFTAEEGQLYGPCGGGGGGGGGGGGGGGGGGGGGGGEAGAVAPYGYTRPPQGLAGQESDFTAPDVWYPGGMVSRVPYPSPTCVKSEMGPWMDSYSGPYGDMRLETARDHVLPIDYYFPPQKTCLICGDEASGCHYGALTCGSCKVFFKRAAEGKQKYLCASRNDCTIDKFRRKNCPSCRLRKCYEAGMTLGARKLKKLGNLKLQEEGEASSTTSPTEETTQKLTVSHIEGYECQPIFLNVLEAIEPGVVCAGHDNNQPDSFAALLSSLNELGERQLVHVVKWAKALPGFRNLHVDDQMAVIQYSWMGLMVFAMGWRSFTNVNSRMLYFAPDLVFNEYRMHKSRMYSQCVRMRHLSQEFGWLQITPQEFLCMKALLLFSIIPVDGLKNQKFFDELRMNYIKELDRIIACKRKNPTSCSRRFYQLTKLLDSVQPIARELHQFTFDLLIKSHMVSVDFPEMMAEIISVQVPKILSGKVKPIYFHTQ
Sequence of Thyrotropin receptor (Homo sapiens) (P16473 whole entry, looked up): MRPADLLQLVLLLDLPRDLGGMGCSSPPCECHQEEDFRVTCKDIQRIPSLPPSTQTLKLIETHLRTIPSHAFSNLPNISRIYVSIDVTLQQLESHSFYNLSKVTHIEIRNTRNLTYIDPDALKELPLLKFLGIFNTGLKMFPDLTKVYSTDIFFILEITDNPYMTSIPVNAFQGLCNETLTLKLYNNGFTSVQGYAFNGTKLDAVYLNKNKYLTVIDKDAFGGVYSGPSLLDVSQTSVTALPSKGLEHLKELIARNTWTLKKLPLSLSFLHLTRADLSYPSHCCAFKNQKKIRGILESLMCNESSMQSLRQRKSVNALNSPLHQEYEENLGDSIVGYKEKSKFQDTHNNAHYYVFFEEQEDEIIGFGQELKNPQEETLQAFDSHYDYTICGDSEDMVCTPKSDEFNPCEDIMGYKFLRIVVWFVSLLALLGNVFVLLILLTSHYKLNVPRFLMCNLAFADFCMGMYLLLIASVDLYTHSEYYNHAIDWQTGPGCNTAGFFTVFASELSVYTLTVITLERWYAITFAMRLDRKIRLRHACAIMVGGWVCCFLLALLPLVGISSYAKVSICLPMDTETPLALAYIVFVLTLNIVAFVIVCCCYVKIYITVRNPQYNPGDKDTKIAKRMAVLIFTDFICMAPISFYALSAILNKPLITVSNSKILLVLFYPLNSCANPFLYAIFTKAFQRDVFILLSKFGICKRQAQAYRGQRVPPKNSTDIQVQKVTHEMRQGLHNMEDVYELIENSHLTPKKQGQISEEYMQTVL
Sequence of Estrogen receptor (Homo sapiens) (P03372 whole entry, looked up): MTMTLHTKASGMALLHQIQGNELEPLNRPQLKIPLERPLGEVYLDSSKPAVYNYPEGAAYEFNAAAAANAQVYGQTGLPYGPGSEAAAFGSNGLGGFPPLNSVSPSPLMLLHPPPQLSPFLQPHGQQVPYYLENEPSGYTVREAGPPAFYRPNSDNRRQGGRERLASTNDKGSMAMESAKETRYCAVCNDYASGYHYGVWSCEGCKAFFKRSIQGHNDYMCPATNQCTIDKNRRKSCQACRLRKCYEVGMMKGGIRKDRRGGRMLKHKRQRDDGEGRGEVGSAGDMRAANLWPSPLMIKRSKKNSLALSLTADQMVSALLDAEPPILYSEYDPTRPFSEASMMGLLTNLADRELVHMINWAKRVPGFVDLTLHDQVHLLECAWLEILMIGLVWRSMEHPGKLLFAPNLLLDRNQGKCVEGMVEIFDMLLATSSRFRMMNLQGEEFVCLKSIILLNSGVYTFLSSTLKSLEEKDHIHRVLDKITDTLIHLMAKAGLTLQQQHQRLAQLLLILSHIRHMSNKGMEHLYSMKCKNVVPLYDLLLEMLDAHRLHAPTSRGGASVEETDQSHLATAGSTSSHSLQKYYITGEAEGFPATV

O=C(CO)[C@@H](O)[C@H](O)[C@@H](O)CO
inactive: [1] | [2] | [3] | [4] | [5] | [6] | [7] | [8] | [9] | [10] | [11] | [12] | [13] | [14] | [15] | [16] | [17]

O=C(O)CCSCCC(=O)O
inactive: [1] | [2] | [18] | [3] | [5] | [6] | [7] | [8] | [9] | [10] | [11] | [12] | [13] | [14] | [19] | [15] | [16] | [17]

COCCOC[C@H](CC1(C(=O)NC2CCC(C(=O)O)CC2)CCCC1)C(=O)Oc1ccc2c(c1)CCC2 (stereo partly drawn)
inactive: [1] | [2] | [18] | [3] | [5] | [6] | [9] | [10] | [11] | [12] | [14] | [19] | [15] | [16] | [17] | [20]

Cc1nc2ccc(CN(C)c3ccc(C(=O)N[C@@H](CCC(=O)O)C(=O)O)s3)cc2c(=O)[nH]1
inactive: [1] | [2] | [18] | [4] | [5] | [6] | [7] | [8] | [9] | [10] | [13] | [19] | [17] | [20]
active: [14] 0.15 µM

CN(C)C(=O)Oc1cccc([N+](C)(C)C)c1
inactive: [1] | [2] | [3] | [4] | [5] | [6] | [7] | [8] | [9] | [10] | [13] | [14] | [15] | [16] | [17] | [20]

O=C(O)Cc1csc(-c2ccc(Cl)cc2)n1
inactive: [1] | [2] | [18] | [3] | [4] | [5] | [6] | [7] | [8] | [9] | [10] | [11] | [12] | [13] | [14] | [19] | [15] | [16] | [17]

C[N+]1(C)[C@@H]2CC(OC(=O)[C@H](CO)c3ccccc3)C[C@H]1[C@@H]1O[C@@H]12 (stereo partly drawn)
inactive: [1] | [2] | [3] | [4] | [5] | [6] | [7] | [8] | [9] | [10] | [13] | [14] | [15] | [16] | [17]

O=[N+]([O-])c1cncn1CCN1CCOCC1
inactive: [1] | [2] | [18] | [3] | [5] | [6] | [7] | [8] | [9] | [10] | [11] | [12] | [13] | [19] | [15] | [16] | [17]

Reference: PubChem BioAssay (Tox21)
